# PubChem BioAssay (EPA / NIEHS)
# Where “and” joins values, the source holds several entries; their conditions need not be identical. Identical values can stand only once. Inconclusive results are not listed. More than one record can exist for a structure, and the calls need not agree. Calls of active or inactive are those of the source. How the source made its calls, unless noted: active means hit-call score of the fitted dose curve at least 0.9, where 1 is the maximum; inconclusive means response in the unintended direction; inactive means score below 0.9.
# What was measured:
# [1] = read-out: UDP glucuronosyltransferase (UGT1A1), UGT1A1 (gene 54658); assay: LTEA_HepaRG_UGT1A1: Life Technologies and Expression Analysis (LTEA) Assay for UDP glucuronosyltransferase (UGT1A1) using HepaRG (AID 2283538; active means hit-call score of the fitted dose curve at least 0.9, where 1 is the maximum; inactive means score below 0.9); details: mRNA level, 48 h; actives raise or lower the signal
# Outline: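 Human liver HepaRG cultures receive test chemical for 48 h, up to 100 uM in 0.5% DMSO, with phenobarbital induction controls. UGT1A1 mRNA is measured by qRT-PCR and normalized to ACTB, GAPDH and POLR2A.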
# [2] = read-out: UDP glucuronosyltransferase (UGT1A6), UGT1A6 (gene 54578); assay: LTEA_HepaRG_UGT1A6: Life Technologies and Expression Analysis (LTEA) Assay for UDP glucuronosyltransferase (UGT1A6) using HepaRG (AID 2283539; active means hit-call score of the fitted dose curve at least 0.9, where 1 is the maximum; inactive means score below 0.9); details: mRNA level, 48 h; actives raise or lower the signal
# Method: LTEA_HepaRG is a cell based, multiplexed-readout assay that uses HepaRG, a human liver cell line, with measurements taken at 48 hours after chemical dosing on a 96-well plate.LTEA_HepaRG_UGT1A6 is one of 102 assay component(s) measured in the LTEA HepaRG cell culture assay. It is a marker of NR mediated metabolism.Data from the assay component LTEA_HepaRG_UGT1A6 was analyzed into 1 endpoint. This assay endpoint, LTEA_HepaRG_UGT1A6, was analyzed with bidirectional fitting relative to DMSO as the negative control and baseline of activity. Using a type of inducible reporter, measures of mRNA induction for gain or loss-of-signal activity can be used to understand regulation of transcription factor activity. To generalize the intended target to other relatable targets, this assay endpoint is annotated to the transferase intended target family, where the subfamily is glucuronosyltransferase.
# A total of 1060 chemcials from the ToxCast library were tested in eight-point concentration-response experiments. Cell culture and cytotoxicity assays were conducted at Thermo Fisher Scientific's Custom Services facility (Madison, WI). A single lot of human HepaRG cells (Thermo Fisher Scientific, Frederick, MD) was used for the cell culture experiments. 96-well format collagen type I coated plates of human HepaRG cells were prepared using established methods. Briefly, cryopreserved HepaRG cells were thawed, plated at a density of approximately 100,000 cells/well in HepaRG Thaw, Plate, and General Purpose media (HPRG770, Thermo Fisher Scientific), and incubated for 48 hours. 0.5% DMSO was selected as vehicle control to balance the requisite need of DMSO in HepaRG cultures to maintain differentiation (for example, baseline metabolism, proportions of hepatocytes vs. cholangiocytes), while enabling further hepatic receptor pathway activation (for example, PXR and CAR) in response to chemical exposure. 48 hours after plating, the culture medium was replaced with HepaRG Serum-Free Incudtion Media. Cells were exposed to each test chemical in duplicate and maintained in CO2 incubators for another 48 hours. Chemical plates were thawed to room temperature and 200x concentrations of treatment groups were prepared. 8-point conentration-reponse curves were made with the highest exposure at 100 uM, followed by half-log dilutions, all in 0.5% DMSO. Each test plate contained variouse controls, induction positive controls (1mM phenobarbital), cytotoxicity positive controls ([…] aflatoxin B1), vehicle controls (0.5% DMSO), and total lysis controls (0.5% DMSO). Cell morphology images were taken using an Essen IncuCyte FLR automated microscope, with six 96-well plates imaged in about 24 minutes. Images were captured and exported and JPEG files. Spent culture media was transfered to black-well plates for the LDH assay, and remaining media was sorted at -80 C for later use. Cells were treated with RLT buffer and frozen until shipped for gene expression analysis. Total RNA was isolated from the cell suspension in 75 uL of Buffer RLT (Qiagen, Germantown, MD 20874) by Quintiles/Expression Analysis (Durham, NC) using a custom isolation procedure. Total RNA from each plate well was transferred to a preamplification plate. Fluidigm's 96.96 Dynamic ArrayTM (Fluidigm, Amsterdam, the Netherlands) technology was used for gene expression analyses by quantitative reverse transcription polymerase chain reaction (qRT-PCR, performed by Quintiles/Expression Analysis, Durham, NC)89. Standard TaqManTM Assays (Applied Biosystems/ThermoFisher Scientific, Foster City, CA) were used to assess the expression of 93 genes selected based on their selectivity and sensitivity to important hepatic receptors known to be modulated by environmental chemicals; importance in human hepatocyte functionality; and hepatotoxicity. […]
# [3] = read-out: X-box binding protein 1 (XBP1), XBP1 (gene 7494); assay: LTEA_HepaRG_XBP1: Life Technologies and Expression Analysis (LTEA) Assay for X-box binding protein 1 (XBP1) using HepaRG (AID 2283540; active means hit-call score of the fitted dose curve at least 0.9, where 1 is the maximum; inactive means score below 0.9); details: mRNA level, 48 h; actives raise or lower the signal
# Outline: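 Eight concentrations (half-log, highest 100 uM, 0.5% DMSO) tested in duplicate on HepaRG cells over 48 h in serum-free induction medium; qRT-PCR of XBP1 normalised to ACTB, GAPDH, POLR2A.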
# [4] = LTEA_HepaRG_LDH_cytotoxicity: Cytotoxicity Assessment in the Life Technologies and Expression Analysis (LTEA) Assay (AID 2283563);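 on AC50: LDH activity released into spent culture medium as a marker of cell death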
# Outline: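 Spent-medium LDH after 48 h chemical exposure of HepaRG cells in serum-free induction medium; eight concentrations, half-log dilutions from 100 uM, duplicate wells, fitted upward relative to 0.5% DMSO.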
# [5] = ATG_XTT_Cytotoxicity: Cytotoxicity Assessment in the Attagene TRANS-FACTORIAL HepG2 Assay (AID 2283584);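 on AC50: XTT signal for cell number as viability in transfected HepG2 cells; cells exposed to compound for 24 h before reading; active means loss of viability signal versus DMSO baseline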
# Outline: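 24 h chemical exposure of reporter-transfected HepG2; XTT signal loss vs DMSO indicates cytotoxicity.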
# [6] = molecular target: Cellular tumor antigen p53 (Homo sapiens) (UniProt P04637); assay: TOX21_p53_BLA_p2_ratio: Tox21 HCT-116 p53 Agonism Beta-lactamase Assay, Ratio, Phase 2 (AID 2283592)
# Outline: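 Human colon HCT116 cells with an inducible p53 beta-lactamase reporter are exposed to test chemicals for 16 h at 37C. Reporter induction is read as the 460/530 nm emission ratio after CCF4-AM loading, normalized to DMSO.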
# [7] = TOX21_p53_BLA_p3_viability: Viability Assessment in the Tox21 HCT-116 p53 Agonism Beta-lactamase Assay, Phase 3 (AID 2283593);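 further: cells exposed to compound for 16 h before reading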
# Outline: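 HCT116 cells, 4000/well, dosed 5 h after plating by pin transfer (217-fold dilution from DMSO stock) and incubated 16 h at 37C, 5% CO2. Viability read as ATP luminescence with CellTiter-Glo after 30 min at room temperature.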
# [8] = molecular target: Cellular tumor antigen p53 (Homo sapiens) (UniProt P04637); assay: TOX21_p53_BLA_p3_ratio: Tox21 HCT-116 p53 Agonism Beta-lactamase Assay, Ratio, Phase 3 (AID 2283596)
# Outline: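 HCT116 p53-bla cells (4000/well) given compound in DMSO (217-fold dilution) after 5 h, incubated 16 h at 37C. CCF4-AM substrate 2 h at room temperature; 460/530 nm emission ratio, gain fitted against DMSO.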
# [9] = TOX21_p53_BLA_p2_viability: Viability Assessment in the Tox21 HCT-116 p53 Agonism Beta-lactamase Assay, Phase 2 (AID 2283591);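 further: compound exposure lasted 16 h at 37 °C; actives lower the ATP signal meaning cytotoxicity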
# Outline: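 HCT116 p53-bla cells, 4000/well, dosed after 5 h plating (217-fold dilution of DMSO stocks) and incubated 16 h at 37C. Viability taken as cellular ATP by CellTiter-Glo luminescence after 30 min RT; signal loss marks cytotoxicity.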
# [10] = TOX21_p53_BLA_p4_viability: Viability Assessment in the Tox21 HCT-116 p53 Agonism Beta-lactamase Assay, Phase 4 (AID 2283597);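 further: hits lower the luminescence signal meaning cytotoxicity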
# Outline: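 Luminescent ATP readout (CellTiter-Glo, 30 min, room temperature) in the same wells as the p53 bla ratio. HCT116 cells were treated for 16 h at 37C with DMSO-dissolved compounds.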
# Cellular tumor antigen p53 (Homo sapiens), sequence (P04637 whole entry, looked up): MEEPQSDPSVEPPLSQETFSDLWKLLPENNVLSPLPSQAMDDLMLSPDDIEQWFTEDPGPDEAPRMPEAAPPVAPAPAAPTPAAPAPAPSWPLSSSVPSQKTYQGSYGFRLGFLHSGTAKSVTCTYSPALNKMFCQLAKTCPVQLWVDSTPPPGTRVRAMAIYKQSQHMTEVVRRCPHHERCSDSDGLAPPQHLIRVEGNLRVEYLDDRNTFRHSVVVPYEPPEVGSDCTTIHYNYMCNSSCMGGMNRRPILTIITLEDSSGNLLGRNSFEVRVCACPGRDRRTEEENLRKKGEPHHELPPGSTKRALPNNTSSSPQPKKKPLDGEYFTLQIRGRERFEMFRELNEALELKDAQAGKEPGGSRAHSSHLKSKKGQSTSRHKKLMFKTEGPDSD
smiles,measurement,setting,value
C[C@]12CC[C@@H]3c4ccc(O)cc4CC[C@H]3[C@@H]1CC[C@@H]2O,AC50,[1],10.3 µM (active)
same,outcome,[2],inactive
same,outcome,[3],inactive
same,outcome,[4],inactive
same,outcome,[5],inactive
same,AC50,[6],29 µM (active) and 16.7 µM (active)
same,outcome,[6],inactive
same,outcome,[7],inactive
same,AC50,[8],32 µM (active) and 34.9 µM (active)
same,outcome,[8],inactive
C=C(C)C(N)=O,outcome,[1],inactive
same,outcome,[2],inactive
same,outcome,[3],inactive
same,outcome,[4],inactive
same,outcome,[5],inactive
same,outcome,[9],inactive
same,outcome,[6],inactive
same,outcome,[7],inactive
same,outcome,[8],inactive
same,outcome,[10],inactive
CCn1cc(C(=O)O)c(=O)c2ccc(C)nc21,outcome,[5],inactive
O=C(O)c1cc2ccccc2cc1O,outcome,[5],inactive
CC(CO)(CO)[N+](=O)[O-],outcome,[5],inactive
CC(=N[Si](C)(C)C)O[Si](C)(C)C,outcome,[5],inactive
CC/C(=C(\c1ccccc1)c1ccc(OCCN(C)C)cc1)c1ccccc1,AC50,[1],32.1 µM (active)
same,outcome,[1],inactive
same,AC50,[2],45.8 µM (active)
same,outcome,[2],inactive
same,AC50,[3],45.8 µM (active) and 96.2 µM (active)
same,AC50,[4],63.5 µM (active) and 73.5 µM (active)
same,outcome,[5],inactive
same,AC50,[9],33.7 µM (active) and 69.5 µM (active) and 35.2 µM (active)
same,outcome,[9],inactive
same,AC50,[6],47.8 µM (active) and 84.4 µM (active) and 43.5 µM (active)
same,outcome,[6],inactive
same,AC50,[7],74.8 µM (active) [middle of 5 runs]
same,AC50,[8],86.9 µM (active) [middle of 4 runs]
same,outcome,[8],inactive
CC(O)CN (stereo not drawn),outcome,[5],inactive
OCCN1CCOCC1,outcome,[5],inactive
CCCCOCCOCCO,AC50,[1],50 µM (active)
same,outcome,[2],inactive
same,outcome,[3],inactive
same,outcome,[4],inactive
same,outcome,[5],inactive
same,outcome,[9],inactive
same,outcome,[6],inactive
same,outcome,[7],inactive
same,outcome,[8],inactive
same,outcome,[10],inactive
C#C[C@]1(O)CC[C@H]2[C@@H]3CCc4cc(O)ccc4[C@H]3CC[C@@]21C,outcome,[1],inactive
same,outcome,[2],inactive
same,outcome,[3],inactive
same,outcome,[4],inactive
same,outcome,[5],inactive
same,outcome,[9],inactive
same,AC50,[6],9 µM (active) and 6.58 µM (active) and 7.36 µM (active)
same,AC50,[8],15.2 µM (active) and 16.2 µM (active)
same,outcome,[10],inactive
CCC(CC)CO,outcome,[5],inactive
CCCC1CCC(=O)CC1,outcome,[5],inactive
CCO[Si](CCC#N)(OCC)OCC,outcome,[5],inactive
CCCCCCCCCCCCOC(C)=O,outcome,[5],inactive
O=c1cc[nH]cc1,outcome,[5],inactive
O=C1OCc2ccccc21,outcome,[5],inactive
O=C(c1ccc(OCCN2CCCCC2)cc1)c1c(-c2ccc(O)cc2)sc2cc(O)ccc12,AC50,[1],50 µM (active)
same,AC50,[2],50 µM (active)
same,AC50,[3],50 µM (active)
same,AC50,[4],77.4 µM (active)
same,AC50,[5],28.3 µM (active) and 28.6 µM (active) and 34.3 µM (active)
same,outcome,[5],inactive
same,AC50,[6],68.6 µM (active) and 62.8 µM (active) and 36.4 µM (active)
same,AC50,[7],69.8 µM (active) and 74.5 µM (active) and 35.6 µM (active)
same,AC50,[10],68.2 µM (active) and 68.5 µM (active) and 25.1 µM (active)
NNC(=O)OCc1ccccc1,outcome,[5],inactive
Cc1ccccc1S,outcome,[5],inactive
Cc1cc(O)c(C)c(C)c1O,outcome,[5],inactive
c1ccc(Sc2ccccc2)cc1,outcome,[5],inactive
